# Earlier results as cited in PubChem BioAssay AID977611.
# Hit rate of the full screen: of about 3,900 compounds, about 3,900 (100%) were called active. The limit is not given here; nearly all actives have Kd up to about 4200 µM. So high a share suggests a set chosen from earlier hits. Some of the results follow. *1 amine or outer side, *2 acyl side, *3 side chain or, on linkers, in order; H or OH if unused. Where a SMILES comes first, the peptide text is derived from it. [ ]: non-standard residue; d: D form. The star is where a group is joined. X3 = CCCCCC[C@](C)(N[C@@H](O)CN)[C@H](O)N([C@@H](CC(C)C)C(=O)[*:2])[*:1]; Thr(P(OH)3+) = C[C@@H](O[P+](O)(O)O)[C@H](N)C(=O)O; Orn(CH(NH2)2) = NC(N)NCCC[C@H](N)C(=O)O; X4 = CCCCCC[C@](C)(N[*:1])C(=O)[*:2]; X1 = CCCC[C@@](C)(N[*:1])C(=O)[*:2]; X2 = CCCC[C@](C)(N[*:1])C(=O)[*:2]; Suc = O=C(CCC(=O)[*:2])[*:1]; Bz = O=C(c1ccccc1)*
# Assay: PubChem AID 977611
# Settings: PDB protein-ligand complexes, literature Kd
structure (smiles),measurement,setting,value
O=C1C=C(O)C(=O)C=C1O,Kd,"protein: 5-chloro-2-hydroxyhydroquinone dehydrochlorinase (TftG), PDB entry 4lbp",11.4 µM (active)
CNS(=O)(=O)Nc1nccc(Cc2c(C)c3ccc(Oc4ncccn4)cc3oc2=O)c1F,Kd,"protein: Dual specificity mitogen-activated protein kinase kinase 1, Human MEK1 kinase, PDB entry 3wig",0.0023 µM (active)
CC(C)C[C@H](NC(=O)[C@@H](NC(=O)CNC(=O)c1ccccc1)C(C)C)C(=O)N[C@@H](CCCCNC(=O)CCC(=O)O)C(=O)N[C@@H](CCC(=O)O)C(=O)N[C@@H](Cc1ccc(O)cc1)C(=O)NCC(=O)N[C@H](C(=O)O)C(C)C (Bz-GVLK(Suc)EYGV-OH),Kd,"protein: NAD-DEPENDENT PROTEIN DEACYLASE SIRTUIN-5, MITOCHONDRIAL zebrafish Sirtuin 5, PDB entry 4utn",0.71 µM (active)
CC(C)C[C@H](NC(=O)[C@@H](NC(=O)CNC(=O)c1ccccc1)C(C)C)C(=O)N[C@@H](CCCCN)C(=O)N[C@@H](CCC(=O)O)C(=O)N[C@@H](Cc1ccc(O)cc1)C(=O)NCC(=O)N[C@H](C(=O)O)C(C)C (Bz-GVLKEYGV-OH),Kd,"protein: NAD-DEPENDENT PROTEIN DEACYLASE SIRTUIN-5, MITOCHONDRIAL zebrafish Sirtuin 5, PDB entry 4utr",0.7 µM (active)
same,Kd,"protein: NAD-DEPENDENT PROTEIN DEACYLASE SIRTUIN-5, MITOCHONDRIAL zebrafish Sirtuin 5, PDB entry 4utv",8.2 µM (active)
same,Kd,"protein: NAD-DEPENDENT PROTEIN DEACYLASE SIRTUIN-5, MITOCHONDRIAL zebrafish Sirtuin 5, PDB entry 4utx",5.78 µM (active)
same,Kd,"protein: NAD-DEPENDENT PROTEIN DEACYLASE SIRTUIN-5, MITOCHONDRIAL zebrafish Sirtuin 5, PDB entry 4uu7",0.83 µM (active)
same,Kd,"protein: NAD-DEPENDENT PROTEIN DEACYLASE SIRTUIN-5, MITOCHONDRIAL zebrafish Sirtuin 5, PDB entry 4uu8",0.29 µM (active)
same,Kd,"protein: NAD-DEPENDENT PROTEIN DEACYLASE SIRTUIN-5, MITOCHONDRIAL zebrafish Sirtuin 5, PDB entry 4uua",5.78 µM (active)
CC(=O)n1ccc2nc3ccc(Cl)cc3c-2c1,Kd,"protein: Bromodomain adjacent to zinc finger domain protein 2B BAZ2B Bromodomain, PDB entry 4nra",65 µM (active)
c1ccc(-c2nsc(N3CCCNCC3)n2)cc1,Kd,"protein: INTEGRASE, PDB entry 4ah9",3500 µM (active)
Cc1ccc(C(=O)N(CCCN)[C@@H](C2=C(Cc3ccccc3)C(O)c3ccc(Cl)cc3O2)C(C)C)cc1 (stereo partly drawn),Kd,"protein: KINESIN-LIKE PROTEIN KIF11, PDB entry 4bxn",0.01 µM (active)
O[C@@H](CC1c2ccccc2Sc2ccccc21)CN1CCCC1,Kd,"protein: Renin, PDB entry 4gj8",500 µM (active)
Cc1ncc2c(n1)N(C)C(=O)C(=N)C2,Kd,"protein: Caspase-6, PDB entry 4n5d",607 µM (active)
CC[C@H](C)[C@H](NC(=O)[C@H](CC(C)C)NC(=O)[C@H](Cc1c[nH]cn1)NC(=O)[C@H](CC(=O)O)NC(=O)[C@H](CC(=O)O)NC(=O)[C@H](CCC(=O)O)NC(=O)[C@H](CC(=O)O)NC(=O)[C@@H](NC(=O)[C@H](CC(=O)O)NC(=O)[C@@H](N)CCC(=O)O)[C@@H](C)O[P+](O)(O)O)C(=O)N[C@@H](Cc1ccc(O)cc1)C(=O)N[C@@H](CC(C)C)C(=O)N[C@@H](CCC(=O)O)C(=O)N[C@@H](CCC(=O)O)C(=O)N[C@H](C(=O)N[C@@H](CC(C)C)C(=O)N[C@H](C(=O)N[C@@H](CCCNC(N)N)C(=O)N[C@H](C(=O)O)C(C)C)C(C)C)[C@@H](C)CC (H-ED[Thr(P(OH)3+)]DEDDHLIYLEEILV[Orn(CH(NH2)2)]V-OH),Kd,"protein: C-terminal domain of human RAP74, PDB entry 2k7l",0.7 µM (active)
CC[C@H](C)[C@H](NC(=O)CNC(=O)[C@H](CCC(=O)O)NC(=O)CNC(=O)[C@H](CCC(=O)O)NC(=O)[C@H](CCC(=O)O)NC(=O)[C@H](CC(C)C)NC(=O)CNC(=O)[C@H](Cc1ccccc1)NC(=O)[C@H](Cc1c[nH]cn1)NC(=O)[C@H](Cc1ccc(O)cc1)NC(=O)[C@H](CC(=O)O)NC(=O)[C@@H](N)CC(C)C)C(=O)N[C@@H](CCCNC(N)N)C(=O)N[C@@H](CC(=O)O)C(=O)N[C@@H](CC(C)C)C(=O)N[C@@H](Cc1ccccc1)C(=O)N[C@H](C)CC(=O)O,Kd,"protein: The human retinoblastoma tumor suppressor protein (pRb), PDB entry 1o9k",0.34 µM (active)
CC1CCN(c2cc(-c3ccc(C(F)(F)F)cc3)nc(N)n2)CC1,Kd,"protein: Acetylcholine-binding protein AChBP, PDB entry 4qac",0.0004 µM (active)
Nc1nc(-c2ccc(C(F)(F)F)cc2)cc(N2CCOCC2)n1,Kd,"protein: Acetylcholine-binding protein AChBP, PDB entry 4qab",0.0002 µM (active)
CCCCCC[C@](C)(NC(=O)[C@H](CC(=O)O)NC(=O)[C@H](CC(C)C)N[C@@H](O)[C@](C)(CCCCCC)N[C@@H](O)CN)C(=O)N[C@@H](CC(C)C)C(=O)N[C@@H](CC(=O)O)C(=O)N[C@@H](CC(C)C)C(=O)N[C@@H](C)C(=O)N[C@@H](CO)C(=O)O (H-[X3]D[X4]LDLAS-OH),Kd,"protein: 14-3-3 protein zeta/delta, PDB entry 4n84",0.51 µM (active)
CCCC[C@@](C)(NC(=O)CNC(=O)[C@@H](N)CCC(N)=O)C(=O)N[C@@H](CC(C)C)C(=O)N[C@@H](CC(=O)O)C(=O)N[C@@](C)(CCCC)C(=O)N[C@@H](CC(C)C)C(=O)N[C@@H](CC(=O)O)C(=O)N[C@@H](CC(C)C)C(=O)N[C@@H](C)C(=O)N[C@@H](CO)C(=O)O (H-QG[X1]LD[X2]LDLAS-OH),Kd,"protein: 14-3-3 protein zeta/delta, PDB entry 4n7y",0.55 µM (active)
c1ccc([C@@H]2Nc3ccccc3-c3nc4ccccc4n32)nc1,Kd,"protein: Retinal rod rhodopsin-sensitive cGMP 3',5'-cyclic phosphodiesterase subunit delta, PDB entry 4jv8",1.42 µM (active)
Cc1cc2nc3c(=O)[nH]c(=O)nc-3n(C[C@H](O)[C@H](O)[C@H](O)CO)c2cc1C,Kd,"protein: putative protease fromBacteroides thetaiotaomicron (ppBat), PDB entry 4d1y",0.074 µM (active)
O=C1N[C@@H](c2cccnc2)c2c(-c3ccccc3)n[nH]c21,Kd,"protein: Gag protein, PDB entry 4j93",20 µM (active)
